# Laboratory results from the supplement of paper PMC6555819.
# Key:
# Assay in all cases: PBM binding z-score (relative to random genomic background probes); higher = stronger binding; sequences stand for … in GC…GCGATTGACAGCGTAGAATGAAGG
# [1] = test system: RARg:RXRa (NR concentration 270 nM, RXRa partner concentration 90 nM)
# How it was run: (§1)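 Regression normalization was applied to scanned fluorescence from custom Agilent 4×180K protein-binding microarrays. Before scanning, arrays were incubated 1 h with ligand-free nuclear receptor dimers, and binding was detected with antibodies against each partner (one per run). Binding z-scores use the random background probes as reference.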
# [2] = test system: RARg homodimer (NR concentration 270 nM)
# How it was run: as §1
# [3] = test system: RXRa DBDmut IVT, anti-RXR (DBD mutation: RXRa K156A/R161A, NR concentration 90 nM)
# How it was run: as §1
# [4] = test system: RXRa homodimer (NR concentration 180 nM)
# How it was run: as §1
# [5] = test system: THRa:RXRa (NR concentration 90 nM, RXRa partner concentration 90 nM)
# How it was run: as §1
# [6] = test system: THRa homodimer (NR concentration 90 nM)
# How it was run: as §1
# [7] = test system: VDR homodimer (NR concentration 270 nM)
# How it was run: as §1
Sequence,PBM binding z-score [1],PBM binding z-score [2],PBM binding z-score [3],PBM binding z-score [4],PBM binding z-score [5],PBM binding z-score [6],PBM binding z-score [7]
CGAACTAGGTCATCCAGGTCAGTGAATACATTGA,4.85,5.61,2.52,3.47,4.21,2.83,3.77
CGTCCAAGGTCATTGGAGGTCAGTGAAGACAGAT,7.03,7.55,4.46,6.96,5.19,3.37,5.22
CGTCCGAGGTCATAGGAGGTCAGTGAAGACAGAT,7.12,7.76,4.48,7.49,5.37,3.58,5.17
CCTAGCAGGCCAATCTAGGTCACTCAAGGCTTGA,1.5,1.85,0.439,0.64,4.18,1.57,0.1
CGTACAAGGTCAAAGGTCAGTGAAGAGATGACGG,8.95,8.28,4.22,10.5,4.71,2.58,4.13
TAGCCTAGGTCATGGGCCAGTGTACCACGCGAAC,4.41,4.65,0.252,3.76,3.13,1.23,0.706
CGTCCAAGGACAATGCTAGGTCAGTGAAAGCATT,1.34,1.85,0.603,0.146,2.91,1.91,0.161
CAAACTAGGTCACTAAAGGTCAAAGTCGAATGAC,7.43,7.86,2.41,7.61,5,2.19,3.72
CAAACTAGGTCACCGAAAGGTCAAAGTCCGCATG,8.9,8.27,2.98,7.88,4.72,2.96,4.24
CTATGTGGGTTAAGGGGGTCATTCAGTTTGAAAG,5.36,4.42,3.34,6.11,4.29,3.69,6.5
CTATGTAGGTCAAGGGGGTCATTCAGTTTGAAAG,7.26,6.93,3.29,7.64,4.27,2.15,7.37
CCTTACGGGTTACTCCAGGTTATAGCATCGGAGT,0.987,0.779,-0.0626,1.26,4.49,0.236,0.487
AGAATGAGATTACCAAAGATCAGGGAAACGCTTG,0.145,0.36,-0.574,0.178,-0.261,-0.869,-0.177
CCTAGTTGGTCAAGGTCACATACGCTATAGGTAC,4.18,4.37,2.21,3.89,3.96,3.88,3.56
CGTCTAAGGTCATAGGAGGTCAGTGAAGACAGAT,7.35,7.8,4.42,7.22,5.51,4.81,4.89
AGAATGAGGTTAAACGTAGATCAGGGAAGAAAGT,2.9,1.54,2.08,3.22,2.55,0.549,1.04
AGTCAAAGTTTATCTAGGTAACGTAAGATATGCT,1.12,1.41,1.93,0.551,1.6,-0.0604,1.31
CCGACTGGGGCAAGGTCACCATAACGCACAGCCA,4.32,4.45,0.549,4.37,3.66,2.7,2.02
AGTCAAAGTGCATCTAGGTAACGTAAGATATGCT,1.07,1.23,1.55,0.663,1.31,-0.154,0.36
TAGCCTAGTTCATTCAGGGGCCAGTATAGAAAGC,3.6,1.34,2.96,0.328,1.68,-0.0964,2.71
CGAACAAGGTCACCAGGACAGTGAAGAGGTTGGA,6.81,6.95,3.8,7.03,4.15,3.1,2.83
CCGAATAGGTTACGAGGGGGCATTCAGTGCGAAT,3.99,2.87,1.75,3.03,4.03,0.692,3.51
CCTACTGGGCCAAAGGTGATTGATTCCAATGCTC,0.547,0.234,-0.2,0.624,0.0559,-0.0264,0.165
AGTCAAAGTTCATCTAGGTAACATAAGATATGCT,5.69,6.1,4.79,4.84,3.19,0.324,5.55
CCTCGGAGGACAGAAGGTCAAAGCTGTCCGCTTT,4.94,4.52,0.948,4.07,3.2,0.161,0.867
AATAAAGGGTCATCGTAGGCCAGAGTACGCACAG,6.49,6.51,3.4,6.51,4.49,0.425,3.62
AATACAGGGTGACTAGGCCAGAGTAGGTACGAAT,0.739,0.693,-0.419,0.911,0.915,0.154,0.309
ACTCGGTGGACAAAGGTCAGAGCTACGCCAGTGA,4.58,4.49,0.0487,4.44,2.45,-0.204,0.332
ATCGAAAGGTCTAAGGTGAGTATACCCACCCGAA,1.27,1.29,-0.301,1.25,2.28,1.67,0.152
CGTCAAACTTCAACTAAGGTAACGTAAAGCACGC,0.289,0.43,0.617,0.424,2.4,1.98,0.47
